Consider three sequences from paper PMC11006913.

Positions count from the first letter of the chain named.

Holding throughout (assay): PBM; 200 nM protein, PBS
Holding throughout (conditions): dsDNA, one strand shown

Assay [1] concerns the target CRX (Homo sapiens, UniProt O43186 26-111).
Assay [2] concerns the target HOXB9 (Homo sapiens, UniProt P17482 171-250, T197M).
The target of assay [3] is HOXC9 (Homo sapiens, UniProt P31274 178-260, K195R).
The target of assay [4] is HOXA7 (Homo sapiens, UniProt P31268 116-202).
HOXA7 (Homo sapiens, UniProt P31268 116-202), sequence (P31268 116-202): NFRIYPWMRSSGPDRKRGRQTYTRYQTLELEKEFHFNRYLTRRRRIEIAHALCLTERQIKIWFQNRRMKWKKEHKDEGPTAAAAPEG
The target of assay [5] is T1, PAX4 (Homo sapiens, UniProt O43316 9-242, R200K).
T1 sequence: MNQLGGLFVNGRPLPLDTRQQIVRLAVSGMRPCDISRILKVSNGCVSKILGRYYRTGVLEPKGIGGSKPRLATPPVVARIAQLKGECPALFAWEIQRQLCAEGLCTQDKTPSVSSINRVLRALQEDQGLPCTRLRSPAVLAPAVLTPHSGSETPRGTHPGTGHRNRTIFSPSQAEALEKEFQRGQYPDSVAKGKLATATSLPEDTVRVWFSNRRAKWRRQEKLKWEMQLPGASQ

The target in assay [6] is T2, PAX4 (Homo sapiens, UniProt O43316 9-242).
T2 sequence: T1 sequence with K192R

For assay [7], the target named is HOXB6 (Homo sapiens, UniProt P17509 132-218, K202E).
HOXB6 (Homo sapiens, UniProt P17509 132-218, K202E), sequence (P17509 132-218 K202E): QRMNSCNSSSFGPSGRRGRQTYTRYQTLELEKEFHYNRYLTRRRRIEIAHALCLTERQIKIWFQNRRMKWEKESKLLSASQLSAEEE
Assay [8] concerns the target HOXB9 (Homo sapiens, UniProt P17482 171-250).
For assay [9], the target named is CRX (Homo sapiens, UniProt O43186 26-111, E42D).
CRX (Homo sapiens, UniProt O43186 26-111, E42D), sequence (O43186 26-111 E42D): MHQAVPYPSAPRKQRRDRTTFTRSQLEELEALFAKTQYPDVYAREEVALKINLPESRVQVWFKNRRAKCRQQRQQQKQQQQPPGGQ
In assay [10] the target is HOXC9 (Homo sapiens, UniProt P31274 178-260).
HOXC9 (Homo sapiens, UniProt P31274 178-260), sequence (P31274 178-260): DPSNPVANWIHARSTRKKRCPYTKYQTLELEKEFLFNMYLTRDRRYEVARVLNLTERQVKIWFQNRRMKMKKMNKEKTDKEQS
In assay [11] the target is ALX3 (Homo sapiens, UniProt O95076 139-225, N203Q).
ALX3 (Homo sapiens, UniProt O95076 139-225, N203Q), sequence (O95076 139-225 N203Q): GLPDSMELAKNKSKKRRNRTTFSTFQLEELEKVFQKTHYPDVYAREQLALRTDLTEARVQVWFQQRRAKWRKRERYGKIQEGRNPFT
The next assay addresses HOXD13 (Homo sapiens, UniProt P35453 263-343, T313R).
Assay [12] concerns the target T3, PAX4 (Homo sapiens, UniProt O43316 9-242, R200Q).
T3 sequence: T1 sequence with K192Q

Assay [13] has as its target HOXC9 (Homo sapiens, UniProt P31274 178-260, R193K).
In assay [14] the target is T4, PAX4 (Homo sapiens, UniProt O43316 9-242, F177V).
T4 sequence: T1 sequence with F169V, K192R

The next assay concerns the target HOXC10 (Homo sapiens, UniProt Q9NYD6 254-340, K271E).
The target of assay [15] is T5, PAX4 (Homo sapiens, UniProt O43316 9-242, F177Y).
T5 sequence: T1 sequence with F169Y, K192R

For assay [16], the target named is HESX1 (Homo sapiens, UniProt Q9UBX0 95-180, R109Q).
HESX1 (Homo sapiens, UniProt Q9UBX0 95-180, R109Q), sequence (Q9UBX0 95-180 R109Q): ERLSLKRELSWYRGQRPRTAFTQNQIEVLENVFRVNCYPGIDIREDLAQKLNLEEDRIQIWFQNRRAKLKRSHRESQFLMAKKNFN
The target of assay [17] is HOXB9 (Homo sapiens, UniProt P17482 171-250, R186Q).
HOXB9 (Homo sapiens, UniProt P17482 171-250, R186Q), sequence (P17482 171-250 R186Q): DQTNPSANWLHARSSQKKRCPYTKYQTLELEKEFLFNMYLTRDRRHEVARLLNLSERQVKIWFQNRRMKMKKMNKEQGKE
Assay [18] deals with HOXC9 (Homo sapiens, UniProt P31274 178-260, R222W).
HOXC9 (Homo sapiens, UniProt P31274 178-260, R222W), sequence (P31274 178-260 R222W): as the sequence (P31274 178-260) above, with R45W counted along it
Assay [19] has as its target HESX1 (Homo sapiens, UniProt Q9UBX0 95-180, F115L).
Assay [20] addresses T6, PAX4 (Homo sapiens, UniProt O43316 9-242, R227W).
T6 sequence: T1 sequence with K192R, R219W

Assay [21] concerns the target HOXA7 (Homo sapiens, UniProt P31268 116-202, W177C).
Assay [22] deals with CRX (Homo sapiens, UniProt O43186 26-111, R41L).
CRX (Homo sapiens, UniProt O43186 26-111, R41L), sequence (O43186 26-111 R41L): as the sequence (O43186 26-111 E42D) above, with R16L, D17E counted along it
The target in assay [23] is ALX3 (Homo sapiens, UniProt O95076 139-225, N203S).
ALX3 (Homo sapiens, UniProt O95076 139-225, N203S), sequence (O95076 139-225 N203S): as the sequence (O95076 139-225 N203Q) above, with Q65S counted along it
For assay [24], the target named is HOXB6 (Homo sapiens, UniProt P17509 132-218).
HOXB6 (Homo sapiens, UniProt P17509 132-218), sequence (P17509 132-218): as the sequence (P17509 132-218 K202E) above, with E71K counted along it
The target in assay [25] is T7, VENTX (Homo sapiens, UniProt O95231 78-163, R121Q).
T7 sequence: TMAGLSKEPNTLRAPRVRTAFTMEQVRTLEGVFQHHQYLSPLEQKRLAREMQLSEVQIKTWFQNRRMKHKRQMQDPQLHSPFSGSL

The target in assay [26] is T8, VENTX (Homo sapiens, UniProt O95231 78-163, Y115F).
T8 sequence: T7 sequence with Y38F, Q44R

The target of assay [27] is HOXA4 (Homo sapiens, UniProt Q00056 201-287, W262R).
HOXA4 (Homo sapiens, UniProt Q00056 201-287, W262R), sequence (Q00056 201-287 W262R): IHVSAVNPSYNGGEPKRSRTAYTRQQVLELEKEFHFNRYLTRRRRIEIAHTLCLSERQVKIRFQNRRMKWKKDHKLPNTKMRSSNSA
Assay [28] concerns the target PRRX1 (Homo sapiens, UniProt P54821 80-166, F113S).
For assay [29], the target named is HOXA4 (Homo sapiens, UniProt Q00056 201-287, R217L).
HOXA4 (Homo sapiens, UniProt Q00056 201-287, R217L), sequence (Q00056 201-287 R217L): as the sequence (Q00056 201-287 W262R) above, with R17L, R62W counted along it
Assay [30] concerns the target HOXA4 (Homo sapiens, UniProt Q00056 201-287).
Assay [31] has as its target HOXA4 (Homo sapiens, UniProt Q00056 201-287, W262F).
Assay [32] has as its target PRRX1 (Homo sapiens, UniProt P54821 80-166).

CRX (Homo sapiens, UniProt O43186 26-111), sequence (O43186 26-111): as the sequence (O43186 26-111 E42D) above, with D17E counted along it
HOXB9 (Homo sapiens, UniProt P17482 171-250, T197M), sequence (P17482 171-250 T197M): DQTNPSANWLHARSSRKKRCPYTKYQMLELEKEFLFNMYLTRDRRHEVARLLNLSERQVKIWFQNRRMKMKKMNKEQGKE
PRRX1 (Homo sapiens, UniProt P54821 80-166), sequence (P54821 80-166): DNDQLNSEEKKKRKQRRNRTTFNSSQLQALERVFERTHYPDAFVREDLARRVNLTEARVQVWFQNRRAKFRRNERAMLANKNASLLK
HOXC10, sequence (Q9NYD6 254-340 K271E): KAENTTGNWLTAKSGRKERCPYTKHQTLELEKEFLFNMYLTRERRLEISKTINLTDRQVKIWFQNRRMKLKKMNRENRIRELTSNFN
HOXA7 (Homo sapiens, UniProt P31268 116-202, W177C), sequence (P31268 116-202 W177C): as the sequence (P31268 116-202) above, with W62C counted along it
HESX1 (Homo sapiens, UniProt Q9UBX0 95-180, F115L), sequence (Q9UBX0 95-180 F115L): as the sequence (Q9UBX0 95-180 R109Q) above, with Q15R, F21L counted along it
HOXC9 (Homo sapiens, UniProt P31274 178-260, K195R), sequence (P31274 178-260 K195R): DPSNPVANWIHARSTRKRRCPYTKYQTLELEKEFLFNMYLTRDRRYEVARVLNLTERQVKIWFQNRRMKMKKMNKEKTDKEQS
HOXD13, sequence (P35453 263-343 T313R): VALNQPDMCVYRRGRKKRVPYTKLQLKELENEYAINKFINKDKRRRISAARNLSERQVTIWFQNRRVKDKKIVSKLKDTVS
HOXA4 (Homo sapiens, UniProt Q00056 201-287), sequence (Q00056 201-287): as the sequence (Q00056 201-287 W262R) above, with R62W counted along it
PRRX1 (Homo sapiens, UniProt P54821 80-166, F113S), sequence (P54821 80-166 F113S): as the sequence (P54821 80-166) above, with F34S counted along it
HOXB9 (Homo sapiens, UniProt P17482 171-250), sequence (P17482 171-250): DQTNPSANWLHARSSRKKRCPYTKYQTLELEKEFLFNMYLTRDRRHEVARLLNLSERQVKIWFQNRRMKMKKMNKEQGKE
HOXA4 (Homo sapiens, UniProt Q00056 201-287, W262F), sequence (Q00056 201-287 W262F): as the sequence (Q00056 201-287 W262R) above, with R62F counted along it
HOXC9 (Homo sapiens, UniProt P31274 178-260, R193K), sequence (P31274 178-260 R193K): as the sequence (P31274 178-260) above, with R16K counted along it

For ATATTAAT, the binding signal was 11.6 upbm affinity estimate (log intensity, higher = more binding, comparable within an allelic series) in the assay with CRX [1]; 10.2 upbm affinity estimate (log intensity, higher = more binding, comparable within an allelic series) with HOXB9 [2]; 12.5 upbm affinity estimate (log intensity, higher = more binding, comparable within an allelic series) in the assay with HOXC9 [3]; 11.2 upbm affinity estimate (log intensity, higher = more binding, comparable within an allelic series) with HOXA7 [4]; 11.7 upbm affinity estimate (log intensity, higher = more binding, comparable within an allelic series) with PAX4 [5]; 12.1 upbm affinity estimate (log intensity, higher = more binding, comparable within an allelic series) in the assay with PAX4 [6]. Besides, the binding signal with HOXB6 [7] was 10.1 upbm affinity estimate (log intensity, higher = more binding, comparable within an allelic series); in the assay with HOXB9 [8], 11.8 upbm affinity estimate (log intensity, higher = more binding, comparable within an allelic series); with CRX [9], 11.5 upbm affinity estimate (log intensity, higher = more binding, comparable within an allelic series); with HOXC9 [10], 12.5 upbm affinity estimate (log intensity, higher = more binding, comparable within an allelic series); in the assay with ALX3 [11], 8.63 upbm affinity estimate (log intensity, higher = more binding, comparable within an allelic series); with HOXD13 it was 10.8 upbm affinity estimate (log intensity, higher = more binding, comparable within an allelic series). Moreover, the binding signal was 11.9 upbm affinity estimate (log intensity, higher = more binding, comparable within an allelic series) with PAX4 [12]; 12.5 upbm affinity estimate (log intensity, higher = more binding, comparable within an allelic series) with HOXC9 [13]; 10.7 upbm affinity estimate (log intensity, higher = more binding, comparable within an allelic series) with PAX4 [14]; 11.8 upbm affinity estimate (log intensity, higher = more binding, comparable within an allelic series) in the assay with HOXC10; 11 upbm affinity estimate (log intensity, higher = more binding, comparable within an allelic series) with PAX4 [15]; 8.59 upbm affinity estimate (log intensity, higher = more binding, comparable within an allelic series) with HESX1 [16]. In addition, the binding signal is 11.5 upbm affinity estimate (log intensity, higher = more binding, comparable within an allelic series) with HOXB9 [17]; 11.1 upbm affinity estimate (log intensity, higher = more binding, comparable within an allelic series) with HOXC9 [18]; 8.13 upbm affinity estimate (log intensity, higher = more binding, comparable within an allelic series) with HESX1 [19]; 11 upbm affinity estimate (log intensity, higher = more binding, comparable within an allelic series) in the assay with PAX4 [20]; 9 upbm affinity estimate (log intensity, higher = more binding, comparable within an allelic series) with HOXA7 [21]; 11 upbm affinity estimate (log intensity, higher = more binding, comparable within an allelic series) in the assay with CRX [22]. Also, the binding signal in the assay with ALX3 [23] was 8.74 upbm affinity estimate (log intensity, higher = more binding, comparable within an allelic series); with HOXB6 [24] it was 11.8 upbm affinity estimate (log intensity, higher = more binding, comparable within an allelic series).

As to ATAATCTG, the binding signal in the assay with CRX [1] was 13 upbm affinity estimate (log intensity, higher = more binding, comparable within an allelic series); with VENTX [25], 9.97 upbm affinity estimate (log intensity, higher = more binding, comparable within an allelic series); with VENTX [26], 10.1 upbm affinity estimate (log intensity, higher = more binding, comparable within an allelic series); in the assay with CRX [9], 13 upbm affinity estimate (log intensity, higher = more binding, comparable within an allelic series); with CRX [22], 13 upbm affinity estimate (log intensity, higher = more binding, comparable within an allelic series).

On to CCCGTCCC, for which the binding signal with CRX [1] is 8.36 upbm affinity estimate (log intensity, higher = more binding, comparable within an allelic series); with HOXA4 [27], 9.79 upbm affinity estimate (log intensity, higher = more binding, comparable within an allelic series); with PRRX1 [28], 9.36 upbm affinity estimate (log intensity, higher = more binding, comparable within an allelic series); with HOXA4 [29], 9.77 upbm affinity estimate (log intensity, higher = more binding, comparable within an allelic series); with CRX [9], 8.37 upbm affinity estimate (log intensity, higher = more binding, comparable within an allelic series); with HOXA4 [30], 9.89 upbm affinity estimate (log intensity, higher = more binding, comparable within an allelic series). For the same sequence, the binding signal with CRX [22] is 8.4 upbm affinity estimate (log intensity, higher = more binding, comparable within an allelic series); with HOXA4 [31], 9.95 upbm affinity estimate (log intensity, higher = more binding, comparable within an allelic series); in the assay with PRRX1 [32], 9.4 upbm affinity estimate (log intensity, higher = more binding, comparable within an allelic series).
